SW480 rerep – A quantitative high throughput screen for small molecules that induce DNA re-replication in SW480 colon adenocarcinoma cells; SW480 DNA re-replication, Hoechst DNA content imaging, 48 h; actives 1.8% (n = 340,000); Potency, µM (highest dose often 46.1 µM), for inactives: top-dose re-replication activation, usual class: activators; also: potency is read from the fitted curve at half-maximal effect; % of control where 0% means no effect; nearly all actives have a fitted effect of over 55% in size
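First, 250 cells per well were seeded. Next, compound or vehicle (23 nL) was pinned in, plates sat 48 hr at 37 C. Finally Hoechst was added for 40 min before fluorescence scanning.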
DT40 TDP1 no CPT – qHTS for Inhibitors of human tyrosyl-DNA phosphodiesterase 1 (TDP1): qHTS in cells in absence of CPT; Potency, µM (titrated, usually from 46.2 µM), for the others: at the highest dose activity change, negative = growth inhibition, most hits filed as inhibitors; AID 686978, 2013; DT40 Tdp1-/- hTDP1 cells, no CPT, ATP luminescence, 48 h; actives 15% (n = 420,000); also: potency is read from the fitted curve at half-maximal effect; % is scaled to controls: 0 for no effect and ±100 for the full control effect; nearly all actives have a fitted effect of over 55% in size
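Chicken DT40 Tdp1-/- cells stably complemented with human TDP1 were seeded at 400 cells/well with DMSO in place of 20 nM camptothecin. After compound pinning, cells grew at least 48 hr at 37 °C; viability read by CellTiter-Glo luminescence.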
BCR signal inh – qHTS Assay to Find Inhibitors of Chronic Active B-Cell Receptor Signaling | Potency, µM (highest dose often 46.1 µM), for the others: at the highest dose activity change, negative = inhibition, usual class: inhibitors | actives 0.05% (n = 340,000) | ABC-DLBCL IkBa-CBG/CBR reporter, luminescence ratio, 4 h; active = well fitted inhibition curve with a large enough effect in the signal ratio, with a control signal flat, not every such curve was filed as active; inconclusive = small, poorly fitted or top-dose-only effect, or effect the other way, or a change in a side signal; the % refers to the signal ratio;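 also: potency is read from the fitted curve at half-maximal effect; plate controls were basal doxycycline-induced cells for no effect and cells given 10 µM MG132 for full effect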
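Concentration-response series (up to 46 uM) were applied to TMD8 dual-reporter cells for 4 h at 37C with doxycycline. Green/red ratio, after filter-overlap correction, defined %Activity; red signal alone was normalised to basal cells and zero luminescence.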
IL-1B inflam inh – qHTS for Inhibitors of Inflammasome Signaling: IL-1-beta AlphaLISA Primary Screen; THP-1 LPS/ATP IL-1B secretion, AlphaLISA, 16 h; stronger effect = lower value; activity change, % at 57.5 µM; actives 4.7% (n = 360,000); in the data active = activity change below about -50%; inconclusive = mostly about -30% to -49%; also: % is scaled to controls: 0 for no effect and ±100 for the full control effect
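Secreted IL-1B measured by AlphaLISA bead assay after 16 h compound exposure of THP-1 cells; compounds (final up to 57.5 uM) added 1 h before LPS (250 ng/mL) and ATP (1.25 mM) stimulation; lower signal means less secretion.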
MCF10A rereplic – A quantitative high throughput screen for small molecules that induce DNA re-replication in MCF 10a normal breast cells; MCF 10A DNA re-replication, Hoechst nuclear intensity, 48 h; Potency, µM (titrated, usually from 46.1 µM), for inactives: at the highest dose activity, positive = re-replication, hits mostly activators; actives 2.9% (n = 350,000); AID 624296, 2012; also: potency is read from the fitted curve at half-maximal effect; % of control where 0% means no effect; nearly all actives have a fitted effect of over 50% in size
DT40 TDP1 CPT – qHTS for Inhibitors of human tyrosyl-DNA phosphodiesterase 1 (TDP1): qHTS in cells in presence of CPT | chicken DT40 Tdp1-/-;hTDP1 cells + 20 nM CPT, ATP luminescence, 48 h | Potency, µM (top dose mostly 46.2 µM), inactives show top-dose activity change, negative = growth inhibition, hits mostly inhibitors | actives 12% (n = 420,000); also: potency is read from the fitted curve at half-maximal effect; % is scaled to controls: 0 for no effect and ±100 for the full control effect; nearly all actives have a fitted effect of over 55% in size
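Chicken DT40 Tdp1-/- cells stably complemented with human TDP1 were seeded at 400 cells/well in medium containing 20 nM camptothecin, exposed to pin-transferred compounds, and grown at 37 °C for at least 48 hr. Viability was read as ATP luminescence.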
* = called active by the depositor; ? = inconclusive; / = no result shown; [ ] = remark or other dose. In the library only some 19% were active in any assay of this set; here they are far more common. Unless noted, calls follow the shape of the dose curve; as a rule, active = well fitted curve in the direction sought with a large enough effect; inconclusive = small, poorly fitted or top-dose-only effect, or another doubt; inactive = no such curve, though single readings can be large; an effect the other way counts as inactive or inconclusive.

SMILES	SW480 rerep	DT40 TDP1 no CPT	BCR signal inh	IL-1B inflam inh	MCF10A rereplic	DT40 TDP1 CPT
CCCNC(=O)c1nn2cc(Br)cnc2c1Br	-54%	1%	?	5	11%	-8%
COc1cc(C(=O)Nc2ccc3c(c2)CCCN3C(=O)c2ccco2)c([N+](=O)[O-])cc1OC	0%	-25%	-29%	-7	8%	-4%
CC1(OC(=O)C2CCCC2)C(=O)C=C2C=C(c3ccsc3)N(C3CCCCC3)C=C2C1=O (centres undefined)	-12%	21µM*	4%	-10	5%	21µM*
CN(C[C@H](CC1CCCCC1)N(C[C@H](Cc1ccccc1)N(CCc1ccccc1)N=O)N=O)N=O	11%	16µM*	14%	-8	24%	18µM*
O=C(COC(=O)c1ccc(Cl)nc1)Nc1cc(S(=O)(=O)N2CCCCC2)ccc1Cl	1%	?	1%	23	3%	18µM*
CN(CC(=O)NCCC1=CCCCC1)S(=O)(=O)c1ccc2c(c1)c(=O)n(C)c(=O)n2C	-8%	?	-6%	-10	-1%	8.2µM*
COC(CNC(=O)CCc1c(C)nc2c(-c3ccc(F)cc3)c(C)nn2c1C)OC	0%	?	?	-2	1%	-11%
CN(C)c1ccc(C(=O)C(=O)c2ccccc2)cc1	-23%	12%	?	-1	-4%	-4%
CCCCn1cnc2c(SCc3ccccc3F)nc(N)nc21	1%	-28%	/	?	3%	-11%
Cc1cc(OCC(=O)Nc2ccncc2)cc(C)c1Br	0%	?	0%	-50*	7%	?
O=c1c2sc3ccccc3c2n(Cc2ccccc2F)c(=O)n1Cc1ccccc1	/	?	/	/	/	-18%
Cc1ccc2oc(C(=O)N(Cc3ccccc3F)C3CCS(=O)(=O)C3)c(C)c2c1 (centres undefined)	/	23µM*	/	/	/	?
Cc1c(O)cnc2nn(-c3ccccc3)c(=N)n12	/	-7%	/	-12	/	-1%
CC(=O)c1c(C)oc2ccc(N(C(C)=O)S(=O)(=O)c3cccc([N+](=O)[O-])c3)cc12	?	?	-13%	14	-16%	21µM*
COc1ccccc1N/C(=N/S(=O)(=O)c1ccc(Cl)cc1)c1ccccc1	2%	?	1%	-14	-2%	-13%
Cc1ccc(C)c(NC(=S)c2nc3ccccc3s2)c1	-4%	?	0%	8	-9%	26µM*
COc1ccc(NC(=O)c2cc3c(CO)cnc(C)c3oc2=Nc2cccc(C)c2)c(OC)c1	-3%	4.1µM*	?	150	?	?
COc1ccc(OC)c(NC(=O)C2(C)CCN2C(=O)C2(c3ccc(Cl)cc3)CCC2)c1 (centres undefined)	/	?	/	30	/	?
Cc1nc([N+](=O)[O-])c(SCC(N)=O)n1Cc1ccccc1	0%	?	1%	-18	10%	-2%
Cc1ccc(S(=O)(=O)N2CCN(c3nc(C)nc4sc5c(c34)CCC(C)C5)CC2)cc1 (centres undefined)	/	/	1%	/	/	/
COc1ccc(S(=O)(=O)N2CCC(C(=O)N[C@H](C(=O)NC3CCCC3)C(C)C)CC2)cc1	-6%	-9%	0%	-9	1%	-16%
CCN(CC)c1ccc2c(O)cc(=O)oc2c1	6%	1%	0%	14	9%	5%
COc1ccc(N(Cc2cc3cccc(C)c3[nH]c2=O)C(=O)c2cccc(Cl)c2)cc1	/	8.2µM*	/	/	/	10µM*
CCOc1ccc(NC(=O)CSc2nnc3c(n2)[nH]c2ccc(S(=O)(=O)N(C)C)cc23)cc1	/	?	/	/	/	12%
C=CCNC(=S)NNC(=O)c1cccn(Cc2ccc(Cl)cc2Cl)c1=O	-13%	?	-1%	14	5%	16µM*
SMILES	SW480 rerep	DT40 TDP1 no CPT	BCR signal inh	IL-1B inflam inh	MCF10A rereplic	DT40 TDP1 CPT
COc1ccc(NC(=O)c2cccc(N3CCCS3(=O)=O)c2)c(OC)c1	/	12%	/	/	/	-24%
O=C(O)C1CCN(C(=O)CSc2nnc3ccccn23)CC1	-43%	22%	1%	1	14%	13%
CC(=O)N1c2ccc(S(=O)(=O)N3CCCCC3)cc2CC1C (centres undefined)	-4%	-12%	?	-7	19%	-10%
COc1cccc(Nc2nc(-c3sc(NC(=O)CC(C)C)nc3C)cs2)c1	-4%	23µM*	-13%	-3	18%	13µM*
COC(=O)c1ccc(-c2nc(-c3ccc(OC)c(OC)c3)no2)cc1	/	?	/	/	/	1%
Cc1c2cnn(CC(=O)NCCCN3CC(C)CC(C)C3)c(=O)c2c(C)n1Cc1ccccc1Cl (centres undefined)	20%	?	-13%	-58*	2%	?
CC(C)=CCc1cc([C@@H]2COc3c(ccc4c3C=CC(C)(C)O4)C2)c(O)cc1O	5%	?	/	-51*	5.2µM*	18µM*
COc1cccc(OC)c1C(=O)OCC(=O)N1CCC(Cc2ccccc2)CC1	-3%	-6%	?	12	-1%	-4%
Cc1cc(C)n(CC(O)Cn2c3ccc(Br)cc3c3cc(Br)ccc32)c(=O)n1 (centres undefined)	?	?	?	-68*	17%	-25%
COc1ccc(-c2csc3ncnc(N4CCN(c5cccc(Cl)c5)CC4)c23)cc1	?	16µM*	-5%	10	?	?
O=C(CN1C(=O)NC2(CCCCCC2)C1=O)NCc1ccccc1	-13%	-20%	-1%	9	5%	-36%
CN(C)c1ccc(NC(=S)NC23CC4CC(CC(C4)C2)C3)cc1	25%	?	3%	21	11%	29µM*
Cc1cc(C)c(O)c(-c2cc(C(=O)Nc3ccc(S(=O)(=O)N4CCOCC4)cc3)[nH]n2)c1	?	16µM*	?	-86*	?	16µM*
CCOC(=O)[C@H](C)N1[C@H](C)[C@H](c2ccccc2)Oc2ccc(Cl)cc2S1(=O)=O	-4%	?	/	-6	-3%	?
N#Cc1ccccc1S(=O)(=O)N1CCN(Cc2cccs2)CC1	/	-16%	/	-7	/	-15%
CC1(C)Cc2c(sc(NC(=O)c3ccc4c(c3)OCCO4)c2C(N)=O)C(C)(C)N1	20%	11%	0%	-67*	1%	-3%
CC1(C(=O)NC2CCCC2)CCN1C(=O)Cc1ccc(-c2ccccc2)cc1 (centres undefined)	/	23µM*	/	-12	/	16µM*
COc1ccc(-c2cc(C)no2)cc1S(=O)(=O)NCCCN1CCCCCC1	?	-3%	-1%	-51*	26%	-12%

From PubChem BioAssay
